Test results taken from PubChem BioAssay.
“And” between values parts separate entries of the source, which are not always exact repeats. Identical values can stand only once. For some assays here: Measured potencies and affinities stand elsewhere. The source made the active and inactive calls.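 How the source made its calls, unless noted: active means compounds whose cell count with miR-34 switched on is under 0.7 times the count with it off; inactive means the rest.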

Key:
[1] = liver-stage malaria parasite growth inhibition, primary screen, cell-based, HepG2, luciferase luminescence, HepG2 viability (AID 624349; in the data active means parasite load remaining mostly below about 12%, no sharp cut-off; inactive means mostly above about 10%;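 further: 100% = mean of DMSO negative control wells on the same plate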); details: P. berghei liver stage in HepG2, luciferase luminescence, concentration not given here; parasite load remaining: stronger effect = lower value; viability: measured here: HepG2 viability without parasites
[2] = differential killing of epithelial or mesenchymal cells, primary screen, imaging, PC-3E GFP, TEM4-18 mCherry, co-culture (AID 1345086;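 active means compounds killing one labelled cell type while sparing the other, by normalised counts and ratio limits, not self-fluorescent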;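 on all read-outs here: cells exposed to compound for 72 h before imaging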;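 on red/green cell ratio (normalised): normalised mesenchymal count divided by normalised epithelial count so high means epithelial killing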); details: imaging cell counts, at 1 µM; for red/green cell ratio (normalised): actives lie on both sides, counts scaled to control wells, 1 = unselective
[3] = sensitizers of A549 cells to miR-34 induction, primary screen, imaging, A549 dox-inducible miR-34, nuclei and caspase counts (AID 1347080); details: A549 miR-34 inducible, Hoechst nuclei count, 48 h
[4] = target: NAD(+) hydrolase SARM1 (Homo sapiens) (UniProt Q6SZW1); assay: SARM1 TIR NADase inhibitors, cell lysate, NAD-Glo luminescence (AID 1508614;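 active means compound whose remaining NAD level is above about 45 nM, limit read from the data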); details: SAM-TIR HEK293T lysate NADase, at 1 µM, stronger effect = higher value
NAD(+) hydrolase SARM1 (Homo sapiens), sequence (Q6SZW1 whole entry, looked up, the tested form may be a part): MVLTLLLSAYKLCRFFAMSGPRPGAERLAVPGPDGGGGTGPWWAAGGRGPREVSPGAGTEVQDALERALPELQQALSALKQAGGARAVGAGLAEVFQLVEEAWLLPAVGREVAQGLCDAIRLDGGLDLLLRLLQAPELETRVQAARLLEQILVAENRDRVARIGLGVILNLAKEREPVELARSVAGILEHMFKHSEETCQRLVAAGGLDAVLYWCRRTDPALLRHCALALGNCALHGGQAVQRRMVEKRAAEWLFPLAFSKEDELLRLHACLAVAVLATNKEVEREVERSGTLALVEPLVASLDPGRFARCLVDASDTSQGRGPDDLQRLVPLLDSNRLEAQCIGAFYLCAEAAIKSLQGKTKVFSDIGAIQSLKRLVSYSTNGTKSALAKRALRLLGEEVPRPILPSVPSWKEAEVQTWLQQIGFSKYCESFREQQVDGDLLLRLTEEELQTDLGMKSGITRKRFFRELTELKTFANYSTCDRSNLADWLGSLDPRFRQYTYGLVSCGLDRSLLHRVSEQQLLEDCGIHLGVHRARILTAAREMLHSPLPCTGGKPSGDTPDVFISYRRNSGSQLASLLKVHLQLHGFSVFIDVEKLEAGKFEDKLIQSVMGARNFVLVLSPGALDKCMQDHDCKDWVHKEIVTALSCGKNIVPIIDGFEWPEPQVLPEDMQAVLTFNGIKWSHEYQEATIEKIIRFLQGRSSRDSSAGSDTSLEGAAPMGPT

[5] = target: Mitogen-activated protein kinase 7 (Homo sapiens) (UniProt Q13164); assay: ERK5 transactivation activators in reporter cells, primary screen, cell-based, HTS (AID 1508626;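 active means luciferase signal above three times the same-plate solvent-only control wells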;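 further: luciferase driven by Gal4-ERK5 fusion binding five Gal4 sites before minimal TATA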); details: HeLa Gal4-ERK5 transactivation, 18 h, at 5 µM, stronger effect = higher value
Mitogen-activated protein kinase 7 (Homo sapiens), sequence (Q13164 whole entry, looked up, the tested form may be a part): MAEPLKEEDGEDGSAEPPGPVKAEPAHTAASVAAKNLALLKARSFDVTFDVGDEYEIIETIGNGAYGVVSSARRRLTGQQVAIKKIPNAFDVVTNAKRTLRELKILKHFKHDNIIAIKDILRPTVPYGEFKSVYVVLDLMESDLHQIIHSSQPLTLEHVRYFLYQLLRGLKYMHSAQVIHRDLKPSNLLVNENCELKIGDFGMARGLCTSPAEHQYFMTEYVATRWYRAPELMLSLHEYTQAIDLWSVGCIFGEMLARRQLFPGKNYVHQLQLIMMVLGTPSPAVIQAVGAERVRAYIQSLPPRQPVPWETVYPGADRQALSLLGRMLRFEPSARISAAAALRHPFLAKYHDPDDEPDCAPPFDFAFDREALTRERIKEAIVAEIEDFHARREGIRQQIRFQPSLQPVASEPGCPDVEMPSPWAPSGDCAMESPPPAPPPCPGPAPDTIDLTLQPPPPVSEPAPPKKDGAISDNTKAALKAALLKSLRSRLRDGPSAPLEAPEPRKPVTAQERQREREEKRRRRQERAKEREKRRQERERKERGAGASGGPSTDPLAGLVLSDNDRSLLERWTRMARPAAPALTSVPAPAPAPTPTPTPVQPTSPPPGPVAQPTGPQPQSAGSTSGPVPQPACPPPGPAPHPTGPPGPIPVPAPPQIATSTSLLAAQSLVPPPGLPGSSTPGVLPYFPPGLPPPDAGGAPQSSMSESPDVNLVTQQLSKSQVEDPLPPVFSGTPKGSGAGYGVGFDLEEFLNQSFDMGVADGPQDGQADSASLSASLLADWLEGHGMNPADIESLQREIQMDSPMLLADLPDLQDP

[6] = polyglutamine-triggered caspase-3 activation inhibitors, cell-based (AID 1583); details: polyglutamine-induced caspase-3 activation, cell assay; stronger effect = higher value;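 tested at 10 µM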
[7] = suppressors of polyQ aggregation in yeast, 75Q-TubU reporter (AID 1593); details: Yeast 75Q polyglutamine aggregation reporter
[8] = rescue of polyQ-huntingtin neuronal dysfunction in worms, whole organism, C. elegans mechanosensory neurons, N-terminal huntingtin (AID 1599); details: touch response, stronger effect = higher value
[9] = inhibitors of mitochondrial cytochrome c release, biochemical, purified mitochondria (AID 1603); details: stronger effect = lower value;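 further: mouse liver mitochondria challenged with calcium chloride; signal normalized to the plate average as 100%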
[10] = inhibitors of polyQ protein aggregation (AID 1604); details: polyglutamine-induced protein aggregation inhibition assay; stronger effect = higher value; tested at 2.5 µM
[11] = enhancers of glutamate uptake in motor neurons, MN-1 cell line (AID 1612); details: MN-1 motor neuron cells, stronger effect = higher value;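 further: tested at 1 µM final; 0% = mean of DMSO vehicle wells on each plate; positive means more glutamate uptake than control and negative means less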
[12] = reducers of polyQ inclusions in PC12 cells, cell-based, NGF-treated PC12, GFPQ80 (AID 1614); details: PC12 NGF-treated GFP-polyQ80 inclusion reduction;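 further: lower means fewer inclusions and 0 means no inclusions at all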
[13] = suppressors of polyglutamine aggregation in yeast, 75Q-TubH (AID 1616); details: S. cerevisiae 75Q-TubH polyglutamine aggregation suppression; stronger effect = higher value
[14] = viability rescue of complex I mutant cybrids, primary screen, cell-based, galactose medium, ATP luminescence (AID 1645843;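 active means z-score of at least 1.8 in each of two replicates, scored against plate mean and spread of sample wells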;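 further: positive z means more ATP and so rescue of galactose-driven cybrid death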); details: complex I mutant cybrid cells, 72 h, stronger effect = higher value
[15] = measured here: epithelial PC-3E GFP cell survival
[16] = measured here: mesenchymal TEM4-18 mCherry cell survival
[17] = stronger effect = lower value, cell number ratio, induced over uninduced
[18] = measured here: relative caspase fold change +Dox/-Dox
[19] = measured here: total cells with miR-34 induction, stronger effect = lower value
[20] = measured here: total cells without miR-34 induction

Structure (SMILES)	parasite load remaining [1]	viability [1]	red/green cell ratio (normalised) [2]	normalised cell number [2, 15]	normalised cell number [2, 16]	fold change [3, 17]	fold change [3, 18]	cell count [3, 19]	cell count [3, 20]	remaining NAD [4]	luciferase signal [5]	inhibition [6] [%]	score [7]	rescue above control [8]	cytochrome c release ratio [9]	inhibition of aggregation [10] [%]	glutamate uptake change [11] [%]	inclusion score [12]	aggregation suppression score [13]	z-score [14]
C=CCCCCCCCCC(=O)[O-].C=CCCCCCCCCC(=O)[O-].[Zn+2]	88.8% (inactive)	94.5%	1.08 (inactive)	0.98	1.05	0.86 (inactive)	4.55	11700	13600	10 nM (inactive)	48 AU (inactive)	–	–	–	–	–	–	–	–	–
Cc1ccc(S(=O)(=O)NCl)cc1	–	–	0.85 (inactive)	0.97	0.83	0.925 (inactive)	0.99	8910	9630	10 nM (inactive)	–	–	–	–	–	–	–	–	–	–
CC(=O)O[C@]1(C(C)=O)CCC2C3C=C(Cl)C4=CC(=O)[C@@H]5C[C@@H]5[C@]4(C)C3CC[C@@]21C (stereo partly specified)	90.2% (inactive) and 39.4% (inactive)	70.9% and 86.5%	0.81 (inactive)	1.12	0.91	0.907 (inactive)	1.85	11200	12400	–	–	22.9	0.66	-6.61	1.14	61	14.6	1	0.413	–
O=C1/C(=C/c2cccs2)CCC/C1=C\c1cccs1	–	–	1 (inactive)	0.96	0.97	0.964 (inactive)	1.06	7510	7800	10 nM (inactive)	–	–	–	–	–	–	–	–	–	–
C#C[C@]1(O)CCC2C3CCc4cc(O)ccc4C3CC[C@@]21C (stereo partly specified)	88.3% (inactive) and 66.4% (inactive)	76.2% and 99.2%	0.98 (inactive)	1.1	1.07	1.12 (inactive) and 1.01 (inactive)	1.15 and 1.03	5370 and 6100	4780 and 6050	–	–	15.5	0.67	-11.3	1.15	38.1	-12.7	–	0.484	-0.545 (inactive)
CC(=O)Nc1ccc(S(=O)(=O)c2ccc(NC(C)=O)cc2)cc1	52.4% (inactive)	147%	0.78 (inactive)	1.22	0.95	0.909 (inactive)	4.36	10600	11700	25 nM (inactive)	44 AU (inactive)	–	–	–	–	–	–	–	–	–
CCCC1O[C@@H]2CC3C4CCC5=CC(=O)C=CC5(C)C4[C@@H](O)CC3(C)[C@]2(C(=O)CO)O1 (stereo partly specified)	34.5% (inactive) and 13.1% (inactive)	88.8%	1.29 (inactive)	0.99	1.27	0.872 (inactive)	1.29	6800	7800	–	–	18.7	1.33	-3.37	1.5	69.2	-4.39	2	1.53	–
CC(=O)Oc1c(C)c(C)c2c(c1C)CCC(C)(CCCC(C)CCCC(C)CCCC(C)C)O2 (stereo unspecified)	74.6% (inactive)	96%	0.9 (inactive)	0.92	0.84	0.901 (inactive)	1.55	11100	12300	–	44 AU (inactive)	1.05	-0.71	1.2	0.62	56.3	6.04	2	0.546	–
CC(=O)NS(=O)(=O)c1ccc(NC(=O)c2ccccc2C(=O)O)cc1	–	–	0.81 (inactive)	1.22	0.99	0.886 (inactive)	0.953	8920	10100	10 nM (inactive)	100 AU (inactive)	–	–	–	–	–	–	–	–	–
